# Screening results from PubChem.
# Shown are actives, neighbours in structure and some others; about 3% of the full set was active somewhere.
# Peg3 promoter: reduces Peg3 promoter-driven luciferase expression in HeLa; HeLa PEG-Prom luciferase reporter, luminescence, overnight; inhibition, % at 20 µM; hit rate 1.7% among 360,000; AID 588405;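 active = inhibition of at least 50% at 20 µM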
# ABHD5-PLIN5 inh: blocks binding of human ABHD5 to perilipin-5. Q00G26+Q8WTS1. Split G. princeps luciferase complementation, luminescence, 4 h. inhibition, % at 4 µM. hit rate 0.78% among 360,000;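 active = inhibition above the mean inhibition across every tested compound plus 3 SD, cut at about 22% in these data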
# Target sequence (Q00G26 whole entry, looked up): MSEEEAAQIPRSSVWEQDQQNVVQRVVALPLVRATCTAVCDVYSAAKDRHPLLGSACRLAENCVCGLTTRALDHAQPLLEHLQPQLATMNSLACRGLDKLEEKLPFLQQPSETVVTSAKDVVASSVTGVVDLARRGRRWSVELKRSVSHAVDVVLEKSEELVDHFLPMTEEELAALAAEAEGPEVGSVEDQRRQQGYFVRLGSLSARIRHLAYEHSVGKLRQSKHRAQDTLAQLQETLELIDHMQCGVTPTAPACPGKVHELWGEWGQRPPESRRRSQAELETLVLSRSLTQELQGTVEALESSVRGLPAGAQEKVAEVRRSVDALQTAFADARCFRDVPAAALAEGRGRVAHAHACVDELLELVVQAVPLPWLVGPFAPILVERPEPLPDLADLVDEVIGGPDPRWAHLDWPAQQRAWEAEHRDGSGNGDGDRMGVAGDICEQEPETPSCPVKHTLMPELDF
# Target sequence (Q8WTS1 whole entry, looked up): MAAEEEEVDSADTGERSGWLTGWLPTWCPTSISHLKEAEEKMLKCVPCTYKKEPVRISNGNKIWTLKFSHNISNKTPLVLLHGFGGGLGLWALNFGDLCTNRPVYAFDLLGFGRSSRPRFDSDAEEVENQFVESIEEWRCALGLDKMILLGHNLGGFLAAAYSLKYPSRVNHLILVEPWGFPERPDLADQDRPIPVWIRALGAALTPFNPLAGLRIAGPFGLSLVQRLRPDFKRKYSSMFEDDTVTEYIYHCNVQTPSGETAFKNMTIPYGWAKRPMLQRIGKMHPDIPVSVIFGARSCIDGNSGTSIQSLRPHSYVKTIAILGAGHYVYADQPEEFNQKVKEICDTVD
# Shn3 inh set2: reduces Shn3 3'UTR luciferase signal in osteoblasts | inhibition, % at 12.5 µM | AID 588674 | hit rate 0.52% among 360,000 | Clone20 osteoblast Shn3 3'UTR firefly luciferase, 24 h;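 active = mean inhibition of at least 75% with every replicate also reaching 75%; inconclusive = mean inhibition at least 75% but some replicate below; inactive = mean inhibition below 75%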
# PAX8 reporter: lowers PAX8-driven luciferase in RMG-I cells | AID 652154 | inhibition, % at 12.6 µM | hit rate 1.2% among 360,000 | RMG-I TPO-luciferase reporter, SteadyGlo, 24 h;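 active = mean replicate inhibition at least 60% with every replicate also reaching 60%; inconclusive = only one of the two criteria is met; inactive = mean below 60% and not all replicates reaching 60%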;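 also: luciferase light reporting Pax8 driven TPO promoter activity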
# EWS-Fli inh: inhibitors of EWS/Fli oncoprotein transcriptional activity; hit rate 0.67% among 350,000; inhibition, % at 12.6 µM; A673 NR0B1-luciferase reporter, viability-normalised;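 active = mean inhibition of at least 50% after viability correction, with every replicate also passing that limit; inconclusive = mean reaches 50% but only one of two replicates passes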;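 also: firefly luciferase signal divided by Alamar Blue viability fluorescence both relative to DMSO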
# TRPM1 prom inh: reduces MITF-dependent TRPM1 promoter luciferase signal; SK-MEL-5 TRPM1 promoter luciferase, 24 h; hit rate 0.83% among 330,000; AID 488899; inhibition, % at 12.5 µM;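 active = mean inhibition across replicates of 60% or more, whatever share of single replicates reaches that level; inconclusive = some that reach 60%, reason not given; inactive = mean inhibition across replicates below 60%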
# A number is an active result; 0 = inactive; ? = inconclusive; - = no result given.
SMILES,Peg3 promoter,ABHD5-PLIN5 inh,Shn3 inh set2,PAX8 reporter,EWS-Fli inh,TRPM1 prom inh
COc1ccc2nc(C)cc(SCC(=O)N/N=C/c3cccc4ccccc34)c2c1,60,0,0,-,-,?
Cc1nnc(SCc2ccc(F)cc2)s1,0,0,0,-,-,0
COc1ccc(S(=O)(=O)Nc2cccc(-c3ccc4nncn4n3)c2)cc1,0,0,0,0,64,0
O=C(N/N=C/c1cc(Cl)ccc1O)c1ccncc1,0,0,?,66.2,0,62.4
Cc1cc(NC(=O)c2cccc(Br)c2)n[nH]1,70,0,0,0,0,0
NCC[C@H]1CC[C@@H](NC(=O)C2CCCC2)[C@H](CO)O1,-,-,-,0,0,-
CO[C@@H]1CC[C@H]2CCN(C)C(=O)[C@H](C)CN(C)C(=O)c3cccc(C#N)c3OC[C@@H]1O2,-,-,-,0,0,-
CC(=O)c1ccc(NC(=O)CSc2nnc(-c3ccco3)c(-c3ccco3)n2)cc1,0,23,0,0,0,0
Cc1ccc(S(=O)(=O)N[C@H]2C=C[C@@H](CC(=O)NCCc3ccncc3)O[C@H]2CO)cc1,-,-,-,0,0,-
CCS(=O)(=O)Nc1ccc2c(c1)C(=O)N(C)C[C@H](OC)[C@H](C)CN(C(=O)C1CC1)[C@@H](C)CO2,-,-,-,0,0,-
O=C(/C=C\Nc1ccccc1Br)c1ccc2c(c1)OCO2,0,0,0,0,75.2,0
C/C=C/c1ccc([C@H]2[C@@H](C#N)N(C(=O)c3cccnc3)[C@H]2CO)cc1,-,-,-,0,0,-
CC(NCC(O)COc1ccc2ccccc2c1)c1ccccc1 (stereo not given),66,0,0,0,0,0
Cc1ccc(S(=O)(=O)N(C)C[C@@H]2Oc3c(NC(=O)Nc4cccc5ccccc45)cccc3C(=O)N([C@H](C)CO)C[C@H]2C)cc1,-,-,-,-,0,-
CC(C)(C)S(=O)N1Cc2cc(C(=O)NCC(F)(F)F)nc(-c3cccc(-c4cccc(F)c4)c3)c2[C@H]1CCO (stereo not given in full),0,0,0,0,0,-
C[C@@H]1CCCCO[C@H](CN(C)C(=O)CCC(F)(F)F)[C@@H](C)CN([C@@H](C)CO)C(=O)c2cc(NC(=O)C3CCCCC3)ccc2O1,-,-,-,0,0,-
C[C@@H]1CCCCO[C@H](CN(C)Cc2ccc(C(=O)O)cc2)[C@H](C)CN([C@H](C)CO)C(=O)c2cc(NS(=O)(=O)c3cn(C)cn3)ccc2O1,-,-,-,0,0,-
CC[C@]1(c2ccccc2OC)ON(c2ccccc2C(F)(F)F)C1=O,-,-,-,84,0,-
COc1ccc(NC(=O)N(C)C[C@H]2OCCCC[C@H](C)Oc3ccc(NS(=O)(=O)c4cccs4)cc3C(=O)N([C@@H](C)CO)C[C@H]2C)cc1,-,-,-,-,0,-
C[C@@H]1CCCCO[C@@H](CN(C)C(=O)NC2CCCCC2)[C@H](C)CN([C@H](C)CO)C(=O)c2cc(NC(=O)Nc3ccc(F)cc3)ccc2O1,-,-,-,74,0,-
C[C@H]1CN([C@@H](C)CO)C(=O)c2cccc(NC(=O)c3cnccn3)c2O[C@H]1CN(C)Cc1ccc2c(c1)OCO2,-,-,-,0,0,-
O=C(N/N=C/c1cc(Cl)ccc1O)C(=O)Nc1ccccc1OC(F)(F)C(F)F,60.0,0,88.3,70.4,0,65.5
C[C@H]1CCCCO[C@H](CN(C)Cc2ccc(Cl)c(Cl)c2)[C@@H](C)CN([C@@H](C)CO)C(=O)c2cc(NC(=O)Nc3ccccc3)ccc2O1,-,-,-,85,0,-
CN(C)c1ccc(C=c2c3ccccc3n3c2c2ccccc2[n+]3C)cc1,71,0,93,88,0,0
O=C(CN1C(=O)C(=O)c2ccccc21)c1ccccc1,0,0,0,0,0,0
SMILES,Peg3 promoter,ABHD5-PLIN5 inh,Shn3 inh set2,PAX8 reporter,EWS-Fli inh,TRPM1 prom inh
COc1ccc(NC(=O)N(C)C[C@H]2Oc3ncc(C#C[C@H](C)O)cc3C(=O)N([C@@H](C)CO)C[C@@H]2C)cc1,-,-,-,-,0,-
CC(C)C1C(=O)N(Cc2cn(CCC3OCCCO3)nn2)CCS(=O)(=O)N1Cc1ccc(-c2ccc(Cl)nc2)cc1 (stereo not given),0,0,0,74,0,-
C[C@@H]1CCCCO[C@H](CN(C)C(=O)C2CCCCC2)[C@@H](C)CN([C@@H](C)CO)C(=O)c2cc(NC(=O)Nc3ccc(F)cc3)ccc2O1,-,-,-,104,0,-
COc1ccc(Cn2c(=O)c3c(nc(NCCO)n3C)n(C)c2=O)cc1,0,0,0,-,-,0
C[C@@H]1CN([C@@H](C)CO)C(=O)c2c(c3ccccc3n2C)-c2ccccc2CO[C@@H]1CN(C)S(=O)(=O)c1ccc(C(F)(F)F)cc1,-,-,-,97,0,-
N=C(N)CCCOc1ccccc1-c1ccccc1,0,0,0,63,0,0
C[C@H]1CCCCO[C@@H](CN(C)S(=O)(=O)c2ccc(Cl)cc2)[C@@H](C)CN([C@@H](C)CO)C(=O)c2cc(NS(=O)(=O)c3ccccc3)ccc2O1,0,0,0,?,0,-
CCc1ccc(NC(=O)Cn2c(SC)nc3ccccc32)cc1,0,0,0,-,-,0
CCOC(=O)N1CCN(C(=O)/C(=C/c2cccc3ccccc23)NC(=O)c2ccc(OC)c(OC)c2)CC1,0,0,0,72,0,0
CC(=O)N1CCn2c3c(c4cc(C)ccc42)CCCC31 (stereo not given),0,0,0,0,0,0
C[C@@H]1CCCCO[C@@H](CN(C)S(=O)(=O)c2cn(C)cn2)[C@H](C)CN([C@@H](C)CO)C(=O)c2cc(NS(=O)(=O)c3ccc(F)cc3)ccc2O1,-,-,-,0,0,-
CCOc1ccc(S(=O)(=O)N(C)CC(=O)NCc2ccco2)cc1,0,0,0,0,0,0
C=CC[n+]1c(-c2ccc(OC)cc2)csc1NNC(=O)Nc1ccccc1,0,0,0,-,0,0
CCc1ccc(NC(=O)c2cnn3c(C(F)F)cc(C)nc23)cc1,0,0,0,0,0,0
COc1ccc(O)c(/C=N/NC(=O)c2cccc(N3CCCC3=O)c2)c1,0,0,0,0,0,0
CC(=O)N(C)C[C@@H]1Oc2cc(C#CC(C)C)ccc2S(=O)(=O)N([C@H](C)CO)C[C@H]1C,-,-,-,-,0,-
COc1ccc(-c2cc(C(F)(F)F)nc(S(=O)(=O)CCCC(=O)Nc3cc(C)on3)n2)cc1OC,111,0,0,90,0,0
O=C(Nc1ccc(F)cc1)N1CC(=O)N2[C@@H](CO)[C@@H](c3ccc(C#Cc4ccc(F)cc4)cc3)[C@@H]2C1,-,-,-,119,0,-
CCOC(=O)/C=C(\C)Sc1cc(=O)oc2ccccc12,0,0,0,64,-,0
COCCCNC(=O)C(=O)NC1CCCCCC1,0,0,0,0,0,0
COC(=O)C[C@@H]1CC[C@H]2[C@H](COc3ccc(NC(=O)Nc4cccc(C#N)c4)cc3C(=O)N2C)O1,-,-,-,0,0,-
COc1cccc(-c2cnc3c(NC=O)cc(-c4ccc(OC)cc4OC)cn23)c1,0,0,0,99.0,0,-
COC(=O)C[C@@H]1C[C@H]2c3cc(NC(=O)C4CCC4)ccc3O[C@H]2[C@H](CO)O1,-,-,-,0,0,-
Cc1cc(C)nc(NC(=NCCc2c[nH]c3ccccc23)NC(=O)Nc2ccccc2)n1,52,0,0,0,-,0
